# In the library only some 17% were active in any assay of this set; here they are far more common.
# ClpP mod: qHTS Assay for Activators of ClpP | Potency, µM (doses to about 57.5 µM), inactives show at the top dose activity change, negative = active | purified B. subtilis ClpP, FRET peptide cleavage, 20 min | 340,000 tested, 1.9% active | ATP-dependent Clp protease proteolytic subunit (Bacillus subtilis (strain 168)), P80244; active = well fitted falling curve with a large enough effect; inconclusive = small, poorly fitted or top-dose-only effect; inactive = no such curve, though single readings can be large or run the other way; also: the source files actives as falling curves though it sought activators and does not explain the sign; nearly all actives have a fitted effect of over 65% in size
#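 Purified B. subtilis ClpP, 10 microg/mL final in Tris/HCl pH8 with KCl, BSA, glycerol and Tween-20, cleaved an Abz/nitrotyrosine-quenched decapeptide. Fluorescence (ex 320, em 430) was read at 0 and 20 min at room temperature. Delta was normalized to 5.8 microM ADEP and DMSO/no-enzyme controls.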
# TDP1 block: TDP1 (human) enzyme inhibition; recombinant TDP1, AlphaScreen DNA substrate cleavage; Potency, µM (series often up to 130 µM), for the others: at the highest dose activity change, negative = inhibition, most hits filed as inhibitors; 350,000 tested, 0.28% active; AID 485290; also: % is scaled to controls: 0 for no effect and ±100 for the full control effect; nearly all actives have a fitted effect of over 40% in size
# Target sequence (Q9NUW8 whole entry, looked up): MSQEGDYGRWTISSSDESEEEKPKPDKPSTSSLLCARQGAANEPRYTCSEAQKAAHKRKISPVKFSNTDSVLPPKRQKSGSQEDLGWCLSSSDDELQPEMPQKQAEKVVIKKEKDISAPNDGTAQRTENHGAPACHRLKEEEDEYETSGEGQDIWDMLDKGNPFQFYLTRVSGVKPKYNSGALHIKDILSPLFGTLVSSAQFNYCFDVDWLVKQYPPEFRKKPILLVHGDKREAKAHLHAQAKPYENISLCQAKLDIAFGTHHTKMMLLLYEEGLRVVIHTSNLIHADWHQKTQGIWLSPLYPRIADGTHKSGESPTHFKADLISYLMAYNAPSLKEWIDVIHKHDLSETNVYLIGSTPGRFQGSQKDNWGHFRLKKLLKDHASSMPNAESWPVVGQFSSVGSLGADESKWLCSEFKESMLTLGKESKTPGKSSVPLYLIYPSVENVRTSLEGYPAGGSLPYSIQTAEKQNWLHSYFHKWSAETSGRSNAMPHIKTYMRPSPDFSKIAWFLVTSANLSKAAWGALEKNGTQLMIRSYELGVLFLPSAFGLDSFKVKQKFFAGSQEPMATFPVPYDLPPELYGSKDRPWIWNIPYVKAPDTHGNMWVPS
#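 Steps: enzyme plus compound, 15 min RT; add biotin/phosphotyrosine-FITC oligonucleotide (15 nM final), react 5 min; add donor/acceptor beads (10 ug/ml final), 10 min; read AlphaScreen. Tdp1 at 1 nM final.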
# DT40 TDP1 CPT: growth inhibition of DT40 Tdp1-/-;hTDP1 cells with camptothecin (screen for TDP1 inhibitors); chicken DT40 Tdp1-/-;hTDP1 cells + 20 nM CPT, ATP luminescence, 48 h; Potency, µM (series often up to 46.2 µM), inactives show at the highest dose activity change, negative = growth inhibition, most hits filed as inhibitors; 420,000 tested, 12% active; also: % is scaled to controls: 0 for no effect and ±100 for the full control effect; nearly all actives have a fitted effect of over 55% in size
#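 Cell growth measured by CellTiter-Glo luminescence after a minimum 48 h, 37 C compound exposure with 20 nM CPT in Tdp1-knockout DT40 cells stably expressing hTDP1, seeded 400/well; qHTS titration format.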
# TDP1 cell noCPT: qHTS for Inhibitors of human tyrosyl-DNA phosphodiesterase 1 (TDP1): qHTS in cells in absence of CPT | 420,000 tested, 15% active | Potency, µM (highest dose often 46.2 µM), inactives show top-dose activity change, negative = growth inhibition, actives largely listed as inhibitors | DT40 Tdp1-/- hTDP1 cells, no CPT, ATP luminescence, 48 h; also: % is scaled to controls: 0 for no effect and ±100 for the full control effect; nearly all actives have a fitted effect of over 55% in size
#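 Seeded 400 DT40-hTDP1 cells/well (vehicle DMSO, no 20 nM CPT); pinned compounds; ≥48 hr at 37 °C; CellTiter-Glo luminescence as viability measure.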
# The depositor's hits bear a star; ? = inconclusive; · = not tested or not shown; [ ] = another dose, or the depositor's remark. Unless noted, calls follow the shape of the dose curve; as a rule, active = well fitted curve in the direction sought with a large enough effect; inconclusive = small, poorly fitted or top-dose-only effect, or another doubt; inactive = no such curve, though single readings can be large; an effect the other way counts as inactive or inconclusive. Potency is read from the fitted curve at half-maximal effect.
SMILES,ClpP mod,TDP1 block,DT40 TDP1 CPT,TDP1 cell noCPT
FC(F)(F)c1cccc(N2CCN(C(=S)NCC3CCCO3)CC2)c1 (stereo unspecified),·,8%,?,23µM*
CCOC(=O)CSc1cc(C)c(C#N)c2nc3ccccc3n12,·,3%,?,23µM*
Cc1ccc2cc(C#N)c(N3CCCN(S(=O)(=O)c4ccccc4)CC3)nc2c1C,?,·,-9%,-13%
Cc1ccc(C)c(N2CCN(CCCNC(=O)CCC(=O)N3CCOc4ccc(Cl)cc43)CC2)c1,·,6%,·,·
CC(C)c1csc(CN2CCC(C(=O)Nc3cccc(-c4ccco4)c3)CC2)n1,-1%,·,?,18µM*
CC(=O)Nc1nonc1-c1nnc(SCc2cccc(Br)c2)n1C,1%,-3%,16µM*,18µM*
Cc1cc(C)n(-c2ccccc2C#N)n1,·,0%,8%,-3%
Cn1c(/C(C#N)=C(\O)COc2ccc3ccccc3c2)nc2ccccc21,-2%,-2%,?,26µM*
CCC(CC)CN1C(Nc2ccccc2)=NC[C@@H]1CC(C)C,-1%,·,?,?
O=C(COc1ccc(S(=O)(=O)N2CCOCC2)cc1)NCC1CCCO1 (stereo unspecified),-4%,4%,3%,-4%
CCCN(C(=O)COc1ccc(C(C)=O)cc1OC)C1CCS(=O)(=O)C1 (stereo unspecified),-6%,-1%,-5%,17%
Fc1ccc2c(-c3cccc(C(F)(F)F)c3)c(-c3ccccc3)ncc2c1,?,-10%,?,15µM*
Cc1nnc(N2CCCCC2)c2ccccc12,0%,0%,-20%,?
O=C(Nc1ccc(Oc2ccsc2C(=O)O)cc1)c1ccccc1F,2%,·,-11%,-13%
CCCC(CCC(=O)Nc1cc([N+](=O)[O-])ccc1O)C(=O)O (stereo unspecified),·,6%,-5%,0%
CCCn1ccc2c(OCC(=O)Nc3ccc(OC)c(OC)c3)cccc2c1=O,-3%,3%,13µM*,7.3µM*
COC(=O)c1sccc1S(=O)(=O)Nc1ccc(N2CCCCC2)cc1,·,8%,?,16µM*
CCOC(=O)C(NC(=O)c1ccccc1)=C(C)C,-1%,1%,-15%,-15%
CCOC(=O)c1cnn(-c2ccccc2)c1-n1cccc1C(=O)C(=O)Nc1ccccc1C(F)(F)F,-22%,6%,?,21µM*
COc1ccc(C(=O)/C=C/c2ccccc2)c(OC)c1,-3%,4%,-104%,12µM*
CCOC(=O)[C@]12CCCC=C1N(Cc1cccc3ccccc13)C(=O)[C@H](CC(=O)NCCCOC)C2,2%,·,?,?
C=CCC(CC=C)(CNC(=O)C(=O)Nc1ccc(C(=O)OCC)cc1)c1ccccc1,-1%,5%,-11%,-26%
C[C@@H]1CN([C@@H](C)CO)C(=O)Cc2cc(NC(=O)Nc3ccc(C(F)(F)F)cc3)ccc2O[C@@H]1CN(C)S(=O)(=O)c1ccc(Cl)cc1,-5%,1%,?,15µM*
COC(=O)N1C(=O)[C@@](Cc2ccccc2)(c2ccccc2)N1C(=O)OC,2%,·,?,18µM*
NC(=S)NNc1ccnc2cc(Cl)ccc12,·,11%,6%,?
SMILES,ClpP mod,TDP1 block,DT40 TDP1 CPT,TDP1 cell noCPT
CC(C)Cc1ccc(CN2CCCC(NC(=O)CCCN3CCCC3=O)C2)cc1 (stereo unspecified),-1%,2%,?,21µM*
O=C(NCC1CCC2(CCN(Cc3cccc(-c4ccco4)c3)CC2)O1)c1ccccc1 (stereo unspecified),·,·,-12%[9.04 µM],-23%
CC(C)c1ccc(NC(=O)Cc2cn(C)c3ccccc23)cc1,·,3%,-29%,16µM*
CC(C)OC(=O)CC1C(=O)NCCN1C(=S)NC(=O)c1cccs1 (stereo unspecified),·,-6%,10%,8%
Cc1ccc(C(=O)N/N=C/c2cc(Br)ccc2O)cn1,-3%,·,4.1µM*,5.2µM*
COc1ccccc1NC(=O)c1sc2nc3c(cc2c1N)CCCCCC3,5%,·,?,13µM*
C[N+](C)(CC#Cc1ccccc1)CC(=O)c1ccc(Cl)cc1,1%,8%,?,?
